Bioassay records as filed in PubChem.
BAZ2B inh – qHTS Assay for Inhibitors of BAZ2B | Potency, µM (titrated, usually from 114 µM), for inactives: top-dose activity change, negative = inhibition, hits mostly inhibitors | Bromodomain adjacent to zinc finger domain protein 2B (Homo sapiens), Q9UIF8 | hit rate 4.4% among 360,000 | AlphaScreen BAZ2B-H3K14Ac peptide displacement | AID 504333, 2011; further: on the % scale 0 is the no-effect control and ±100 the full control effect; nearly all actives have a fitted effect of over 60% in size
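BAZ2B (50 nM) with biotin-H3(5-23)K14Ac peptide (50 nM) in PBS pH 7.4, 0.01% Tween-20, preformed 30 min, then compound 30 min at room temperature; top concentration 110uM. AlphaScreen streptavidin donor/nickel chelate acceptor beads (10 ug/mL final), 20 min dark, signal read.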
Sfp inh – qHTS Assay for Inhibitors of Bacillus subtilis Sfp phosphopantetheinyl transferase (PPTase); 4'-phosphopantetheinyl transferase ffp (Bacillus subtilis), Q9F4F7; Biochemical Sfp PPTase activity, qHTS; AID 1490, 2009; hit rate 3.5% among 310,000; Potency, µM, without a hit: largest response in the series, negative = inhibition, usual class: inhibitors;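 further: the enzyme is Sfp with the accession as filed and its product quenches rhodamine fluorescence; 0% = enzyme reaction without inhibitor and -100% = no enzyme wells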
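With Hepes-Na pH 7.6 buffer containing 10 mM MgCl2, Sfp (15 nM) modified BHQ-2-YbbR (12.5 uM) using rhodamine-CoA (5 uM). Two reads 30 minutes apart at 525/598 nm yielded each well's rate.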
HP1b chromo inh – HTS for Inhibitors of HP1-beta Chromodomain Interactions with Methylated Histone Tails; Chromobox protein homolog 1 (Homo sapiens), P83916; AlphaScreen HP1-beta / biotin-H3K9me3 peptide binding; Potency, µM (series often up to 114 µM), inactives show top-dose activity change, negative = inhibition, most hits filed as inhibitors; hit rate 0.56% among 390,000; further: nearly all actives have a fitted effect of over 70% in size
Target sequence (P83916 whole entry, looked up): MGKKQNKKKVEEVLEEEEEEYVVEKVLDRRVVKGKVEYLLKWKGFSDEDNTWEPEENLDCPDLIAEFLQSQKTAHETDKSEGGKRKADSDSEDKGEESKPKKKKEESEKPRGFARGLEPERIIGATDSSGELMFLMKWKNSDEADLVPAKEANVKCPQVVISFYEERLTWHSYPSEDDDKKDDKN
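AlphaScreen: HP1-beta (50 nM) preformed 30 min with biotin-H3(1-18)K9me3 peptide (50 nM) in PBS pH 7.4, 0.01% Tween-20. Compound added for 30 min at RT, then streptavidin donor/nickel chelate acceptor beads (10 ug/mL) for 30 min.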
JMJD2A Tudor inh – qHTS Assay for Inhibitors of JMJD2A-Tudor Domain; hit rate 4.4% among 390,000; AlphaScreen JMJD2A-Tudor / H3K4me3 peptide binding; Lysine-specific demethylase 4A (Homo sapiens), O75164; Potency, µM (top dose mostly 114 µM), for inactives: at the highest dose activity change, negative = inhibition, usual class: inhibitors; further: on the % scale 0 is the no-effect control and ±100 the full control effect; nearly all actives have a fitted effect of over 50% in size
L3MBTL1 inh – qHTS Assay for the Inhibitors of L3MBTL1; Lethal(3)malignant brain tumor-like protein 1 (Homo sapiens), Q9Y468; AlphaScreen L3MBTL1–H3K9me1 peptide binding; Potency, µM (titrated, usually from 57.1 µM), for the others: top-dose activity, negative = inhibition, actives largely listed as inhibitors; hit rate 0.66% among 230,000; AID 485360, 2010; further: on the % scale 0 is the no-effect control and ±100 the full control effect; nearly all actives have a fitted effect of over 60% in size
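AlphaScreen proximity signal between nickel-chelate acceptor and streptavidin donor beads (final 10 ug/mL) reports binding of 50 nM L3MBTL1 to 75 nM biotin-H3 K9me1 peptide; complex incubated with compounds 30 min at room temperature; cefsulodin titration as control.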
G9a block – qHTS Assay for Inhibitors of Histone Lysine Methyltransferase G9a. Histone-lysine N-methyltransferase EHMT2 (Homo sapiens), Q96KQ7. G9a H3K9 monomethylation, AlphaScreen, 2 h. Potency, µM (titrated, usually from 102 µM), without a hit: top-dose activity, negative = inhibition, most hits filed as inhibitors. hit rate 8.8% among 350,000; further: on the % scale 0 is the no-effect control and ±100 the full control effect; nearly all actives have a fitted effect of over 75% in size
Target sequence (Q96KQ7 913-1193 limits assumed): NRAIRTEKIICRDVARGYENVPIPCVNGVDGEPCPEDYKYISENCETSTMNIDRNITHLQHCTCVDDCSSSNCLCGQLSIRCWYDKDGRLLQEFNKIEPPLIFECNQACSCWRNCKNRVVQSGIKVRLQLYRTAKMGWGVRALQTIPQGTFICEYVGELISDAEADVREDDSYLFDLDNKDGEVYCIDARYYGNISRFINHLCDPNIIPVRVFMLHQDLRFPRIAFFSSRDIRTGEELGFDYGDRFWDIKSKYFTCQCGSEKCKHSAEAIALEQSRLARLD
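AlphaScreen detection with an anti-monomethyl H3K9 antibody quantified product after a 2 h room-temperature reaction containing 500 nM biotinylated H3K9 peptide, 20 µM SAM and 20 nM enzyme, which had been preincubated 15 min with compound.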
* hit, by the source's call; u = inconclusive; x = no result shown; [ ] = dose if it differs, or a comment. In the library only some 12% were active in any assay of this set; here they are far more common. The call rests on the fitted dose curve; in most records, active means well fitted curve in the direction sought with a large enough effect; inconclusive means small, poorly fitted or top-dose-only effect, or another doubt; inactive means no such curve, though single readings can be large; an effect the other way counts as inactive or inconclusive. Potency means the concentration at half of the fitted maximal effect.

SMILES	BAZ2B inh	Sfp inh	HP1b chromo inh	JMJD2A Tudor inh	L3MBTL1 inh	G9a block
Cc1cc(C)c(S(=O)(=O)N2CCOC2CNC(=O)C(=O)NCCCn2ccnc2)c(C)c1 (stereo not drawn)	12.6µM*	5.9%	34.6%	50.1µM*	x	x
Cc1ccc2oc(C(=O)Nc3c(C(=O)Nc4cccc(Cl)c4)oc4ccccc34)cc(=O)c2c1	1.2%	x	3.4%	-21.9%	x	1.6%[59 µM]
O=S(=O)(NCc1ccccn1)c1cccc2nsnc12	u	-15.8%	27.0%	u	x	20µM*
CCn1c(-c2ccccc2)csc1=Nc1ccc(S(=O)(=O)O)cc1	-35.4%	15.9%	-22.0%	-32.4%	-2.6%	17.8µM*
O=C1CCc2cc(S(=O)(=O)Nc3cccc(B(O)O)c3)ccc2N1	x	x	x	3.5%	x	x
N#Cc1c(NC(=O)c2ccncc2)sc2c1CCC2	50.1µM*	u	-19.4%	63.1µM*	u	11.2µM*
COc1ccc(N2CCN(C(=O)c3cnn(-c4ccc(F)cc4)c3-n3cccc3)CC2)cc1	-28.5%	x	7.7%	-33.4%	x	u
CCOC(=O)N1CCN(C(=O)CCn2c(=S)[nH]c3ccccc3c2=O)CC1	-4.5%	2.8%	29.7%	-11.7%	x	u
Cc1ccc(C(=O)CCS(=O)(=O)c2ccc(F)cc2)cc1	-4.2%	1.7%	44.5%	-18.3%	x	31.6µM*
O=C(COC(=O)/C=C/c1ccc(Br)o1)NC1CCCCC1	u	x	7.9%	79.4µM*	u	1.8%[12.7 µM]
COc1ccc(N(C(=O)c2ccn[nH]2)C(C(=O)NC(C)(C)C)c2ccc(F)cc2)cc1 (stereo not drawn)	7.3%	0.3%	19.9%	-10.8%	x	1.5%[59 µM]
O=C(O)c1cncc(Br)c1	-1.1%	14.1%	31.5%	0.7%	4.1%	u
CCCn1nc([N+](=O)[O-])c(C(C#N)c2nc3ccccc3o2)c(Cl)c1=O (stereo not drawn)	20µM*	-17.4%	u	56.2µM*	u	10µM*
Cc1cc(C)c(N(Cc2ccccc2)S(=O)(=O)c2ccc(OCCNC(=O)c3cc4ccccc4o3)cc2)c(C(=O)NO)c1	x	29.6%	x	x	x	x
Cc1cccc(NC(=O)c2sc(-n3nc(C)c(Cc4ccc5c(c4)OCO5)c3C)nc2C)c1C	3.1%	x	24.0%	-17.5%	x	9.9%[59 µM]
Cc1ccccc1-n1c(SCC(=O)N2CCC(C(=O)O)CC2)nnc1-c1ccncc1	29.3%	12.1%	53.2%	-6.3%	-1.3%	-0.7%
COc1cccc(-n2ccnc2SCC(=O)Nc2cccc(C)c2C)c1	u	x	-1.8%[57 µM]	-34.8%	x	u
COc1ccccc1N=Nc1c(C)[nH][nH]c1=O	u	-18.8%	-2.6%	-27.8%	x	35.5µM*
CCOC(=O)C1CCCN(C(=O)c2nn(-c3ccc(C)cc3)c(=O)c3c2c2ccccc2n3C)C1 (stereo not drawn)	x	x	30.1%	-14.3%	x	-20.1%[59 µM]
NC(=O)c1c(NC(=O)Cc2cccs2)sc2c1CCC2	-5.7%	-10.8%	36.5%	-11.2%	-28.3%	19.0%[12.7 µM]
Cc1ccc(C(=O)c2cc3c(cc2[N+](=O)[O-])OCCO3)cc1	56.2µM*	-16.2%	-17.9%	u	-24.3%	u
N#CC(c1ccccc1)c1cccc(Cl)n1 (stereo not drawn)	7.9%	16.9%	60.3%	3.5%	13.6%	9.0%
Cc1nc(NCc2ccccc2)c2nc(-c3ccccc3)n(CC(C)(C)CN(C)C)c2n1	x	1.9%	x	x	x	x
Cc1cccc(NS(=O)(=O)c2ccc3c(c2)[C@H]2C=CC[C@H]2[C@@H](c2ccc(F)cc2)N3)c1	-37.1%	x	u	u	x	12.6µM*
CN1C(=O)/C(=C2\SC(N3CCCCCC3)=NC2=O)c2ccccc21	u	-12.0%	u	39.8µM*	x	39.8µM*
